{"source": "PubChem BioAssay AID1117294", "about": "(Broad Institute, 2014)", "note": "Calls of active or inactive are those of the source.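 How the source made its calls: active means Lowers HeLa cell ATP signal, with fitted half-maximal potency at most twice the top tested dose in every run; inconclusive means runs disagree, or fits flat mid-range or poor; inactive means every run inactive, including signal rising.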"}
{"test": "HeLa cell cytotoxicity, dose response, cytotoxicity control, CellTiter-Glo luminescence, dry powder, set 3 (AID 1117294)", "details": "HeLa viability, ATP luminescence (CellTiter-Glo), 72 h; at 0.05 µM"}
{"smiles": "COc1ccc(C(=O)O)cc1S(=O)(=O)Nc1cc(C(F)(F)F)ccc1N1CCN(C(C)=O)CC1", "max activity": "-16.6% (inactive)"}
{"smiles": "COc1ccc(C2=NN(c3ccc(C(=O)O)cc3)C(c3ccc(OC)c(OC)c3)C2)cc1", "note": "(stereo not drawn)", "max activity": "-16.2% (inactive)"}
{"smiles": "COc1ccc(C(=O)O)cc1S(=O)(=O)Nc1ccc(N2CCCCC2)cc1C(F)(F)F", "max activity": "-17% (inactive)"}
